PubChem BioAssay AID1159580 (chemical genetic matrix, 2015)
Out of some 5,500 compounds screened, about 2,000 (36%) were called active. About 18% were inconclusive and are not listed. Cut-off read from the data, not from the text of the source: active = normalized growth mostly below about 0.91 (no sharp cut-off); inconclusive = no clear call, values can overlap the other calls; inactive = mostly above about 0.92. The list shows a part of the results.

Assay: chemical genetic growth profiling, strain panel (AID 1159580);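 note: tested at 20 µM; growth read once vehicle control cultures reached saturation at 30 °C; 1 = growth at the plate median or of vehicle wells; lower values mean less growth of the strain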
Conditions: growth OD
[1] = S. cerevisiae deletion strains, locus YHR030C, strain SLT2, hits give low values
[2] = S. cerevisiae deletion strains, locus YAL013W, strain DEP1, hits give low values
[3] = S. cerevisiae deletion strains, locus YBR229C, strain ROT2, hits give low values
[4] = S. cerevisiae deletion strains, locus YDL101C, strain DUN1, hits give low values
[5] = S. cerevisiae deletion strains, locus YDR150W, strain NUM1, hits give low values
[6] = S. cerevisiae deletion strains, locus YEL061C, strain CIN8, hits give low values
[7] = S. cerevisiae deletion strains, locus YGR078C, strain PAC10, hits give low values
[8] = S. cerevisiae deletion strains, locus YHR087W, strain rtc3, hits give low values
[9] = S. cerevisiae deletion strains, locus YJR043C, strain POL32, hits give low values
[10] = S. cerevisiae deletion strains, locus YJR075W, strain HOC1, hits give low values
[11] = S. cerevisiae deletion strains, locus YLR039C, strain RIC1, hits give low values
[12] = S. cerevisiae deletion strains, locus YLR058C, strain SHM2 (second series), hits give low values
[13] = S. cerevisiae deletion strains, locus YLR085C, strain ARP6, hits give low values
[14] = S. cerevisiae deletion strains, locus YLR262C, strain YPT6, hits give low values
[15] = S. cerevisiae deletion strains, locus YML094W, strain GIM5, hits give low values
[16] = S. cerevisiae deletion strains, locus YMR219W, strain ESC1, hits give low values
[17] = S. cerevisiae deletion strains, locus YMR263W, strain SAP30, hits give low values
[18] = S. cerevisiae deletion strains, locus YNL153C, strain GIM3, hits give low values
[19] = S. cerevisiae deletion strains, locus YNL298W, strain CLA4 (second series), hits give low values
[20] = S. cerevisiae deletion strains, locus YNL322C, strain KRE1, hits give low values
[21] = S. cerevisiae deletion strains, locus YNR030W, strain Alg12, hits give low values
[22] = S. cerevisiae deletion strains, locus YOL006C, strain TOP1, hits give low values
[23] = S. cerevisiae deletion strains, locus YPL055C, strain LGE1, hits give low values
[24] = S. cerevisiae deletion strains, locus YPL241C, strain CIN2, hits give low values
[25] = S. cerevisiae deletion strains, locus YPR135W, strain CTF4, hits give low values

Measured: normalized growth

N#CC(C(=O)Nc1cccc(C(F)(F)F)c1)C(=S)Nc1ccccc1Cl (centres undefined)
active: S. cerevisiae deletion strains, locus YDL214C, strain PRR2, hits give low values 0.296 | S. cerevisiae deletion strains, locus YDR477W, strain SNF1, hits give low values 0.105 | S. cerevisiae deletion strains, locus YER133W, strain GLC7, hits give low values 0.143 | S. cerevisiae deletion strains, locus YGR040W, strain KSS1, hits give low values 0.147 | S. cerevisiae deletion strains, locus YGR052W, strain FMP48, hits give low values 0.396 | S. cerevisiae deletion strains, locus YLR113W, strain HOG1, hits give low values 0.449 | S. cerevisiae deletion strains, locus YNL183C, strain NPR1, hits give low values 0.191 | S. cerevisiae deletion strains, locus YPL256C, strain CLN2, hits give low values 0.501 | S. cerevisiae deletion strains, locus YPR111W, strain DBF20, hits give low values 0.784
inactive: S. cerevisiae deletion strains, locus YAR019C, strain CDC15, hits give low values 0.992 | S. cerevisiae deletion strains, locus YDL017W, strain CDC7, hits give low values 0.985 | S. cerevisiae deletion strains, locus YDL028C, strain MPS1, hits give low values 1 | S. cerevisiae deletion strains, locus YDL108W, strain KIN28, hits give low values 0.99 | S. cerevisiae deletion strains, locus YDL132W, strain cdc53, hits give low values 0.976 | S. cerevisiae deletion strains, locus YDR052C, strain DBF4, hits give low values 1 | S. cerevisiae deletion strains, locus YDR054C, strain cdc34, hits give low values 0.98 | S. cerevisiae deletion strains, locus YER123W, strain YCK3, hits give low values 0.969 | S. cerevisiae deletion strains, locus YFL009W, strain cdc4, hits give low values 0.989 | S. cerevisiae deletion strains, locus YFL029C, strain CAK1, hits give low values 1 | S. cerevisiae deletion strains, locus YFR003C, strain YPI1, hits give low values 0.997 | S. cerevisiae deletion strains, locus YFR019W, strain FAB1, hits give low values 0.957 | S. cerevisiae deletion strains, locus YFR028C, strain CDC14, hits give low values 0.977 | S. cerevisiae deletion strains, locus YGR092W, strain DBF2, hits give low values 0.98 | [1] 0.957 | S. cerevisiae deletion strains, locus YHR079C, strain IRE1, hits give low values 0.978 | S. cerevisiae deletion strains, locus YHR205W, strain SCH9, hits give low values 0.975 | S. cerevisiae deletion strains, locus YIL147C, strain SLN1, hits give low values 0.996 | S. cerevisiae deletion strains, locus YJL095W, strain BCK1, hits give low values 0.914 | S. cerevisiae deletion strains, locus YJR016C, strain ILV3, hits give low values 0.978 | S. cerevisiae deletion strains, locus YJR066W, strain TOR1, hits give low values 0.78 | S. cerevisiae deletion strains, locus YKL048C, strain ELM1, hits give low values 0.986 | S. cerevisiae deletion strains, locus YKL101W, strain HSL1, hits give low values 0.994 | S. cerevisiae deletion strains, locus YKL193C, strain SDS22, hits give low values 0.998 | S. cerevisiae deletion strains, locus YLR133W, strain CKI1, hits give low values 0.984 | S. cerevisiae deletion strains, locus YLR403W, strain SFP1, hits give low values 0.979 | S. cerevisiae deletion strains, locus YML070W, strain DAK1, hits give low values 0.966 | S. cerevisiae deletion strains, locus YMR001C, strain CDC5, hits give low values 0.995 | S. cerevisiae deletion strains, locus YMR205C, strain PFK2 (second series), hits give low values 0.991 | S. cerevisiae deletion strains, locus YMR277W, strain FCP1, hits give low values 0.98 | S. cerevisiae deletion strains, locus YNL006W, strain LST8, hits give low values 0.991 | S. cerevisiae deletion strains, locus YNL020C, strain ARK1, hits give low values 0.981 | S. cerevisiae deletion strains, locus YNL207W, strain RIO2, hits give low values 0.996 | S. cerevisiae deletion strains, locus YNL307C, strain MCK1 (second series), hits give low values 0.983 | S. cerevisiae deletion strains, locus YOL078W, strain AVO1, hits give low values 0.992 | S. cerevisiae deletion strains, locus YOL136C, strain PFK27, hits give low values 0.959 | S. cerevisiae deletion strains, locus YOR061W, strain CKA2, hits give low values 0.97 | S. cerevisiae deletion strains, locus YOR231W, strain MKK1, hits give low values 1.01 | S. cerevisiae deletion strains, locus YOR329C, strain SCD5, hits give low values 0.997 | S. cerevisiae deletion strains, locus YPL153C, strain RAD53, hits give low values 0.963 | S. cerevisiae deletion strains, locus YPL204W, strain HRR25, hits give low values 0.963 | S. cerevisiae deletion strains, locus YPL209C, strain IPL1, hits give low values 1 | S. cerevisiae deletion strains, locus YPR025C, strain CCL1, hits give low values 0.993 | S. cerevisiae deletion strains, strain NNK1, hits give low values 1.02 | S. cerevisiae deletion strains, strain TSCII, hits give low values 0.996

Cc1cc(NC(=O)Nc2cccc(C(F)(F)F)c2)n(C)n1
inactive: [2] 1 | [3] 0.997 | S. cerevisiae deletion strains, locus YCL061C, strain MRC1, hits give low values 1.01 | [4] 0.983 | [5] 0.998 | [6] 1.01 | [7] 1.01 | [1] 1.08 | [8] 0.989 | [9] 0.998 | [10] 0.992 | [11] 1.02 | [12] 1.01 | [13] 0.986 | [14] 1.09 | [15] 0.987 | [16] 1 | [17] 1.01 | [18] 0.998 | [19] 0.991 | [20] 1.01 | [21] 1 | [22] 1 | [23] 0.989 | [24] 0.981 | [25] 1.08 | S. cerevisiae strains, strain wild type, hits give low values 0.986

Cc1ccc(NC(=S)C(C#N)C(=O)N2CCCC2)c(C)c1 (centres undefined)
inactive: [2] 1.01 | [3] 0.998 | [4] 1.01 | [5] 0.928 | [6] 1.02 | [7] 0.988 | S. cerevisiae deletion strains, locus YGR229C, strain SMI1, hits give low values 1 | [1] 1.06 | [8] 1.01 | [9] 1.01 | [10] 1.02 | S. cerevisiae deletion strains, locus YKL190W, strain CNB1, hits give low values 1.01 | [11] 1.02 | [12] 0.995 | [13] 1.06 | [14] 1 | [15] 1.03 | [16] 1 | [17] 0.922 | S. cerevisiae deletion strains, locus YMR307W, strain GAS1, hits give low values 1.03 | [18] 0.98 | [19] 1.03 | [20] 0.988 | [21] 1.02 | [22] 1.04 | [23] 0.948 | [24] 1.02 | [25] 1.04
